Results reported in PubChem BioAssay.

tested on: Sonic hedgehog protein (Shh); assay: small-molecule binders of Shh protein, primary screen, biochemical, small-molecule microarray, 635/667 nm fluorescence (AID 1151); conditions: small-molecule microarray binding, 635 nm fluorescence; higher = more signal;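 also: Shh protein binding to compounds spotted on small-molecule microarray slides; score combines spot fluorescence intensity with signal-to-noise across triplicate slides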

`CCOC(=O)[C@H](Cc1ccccc1)NC(=O)CCC1CC(OC(=O)NCc2ccc3c(c2)OCO3)CC2(CCCC(COC(=O)NCCC(C)C)O2)O1` (stereo partly drawn) and `CCOC(=O)[C@H](CC(C)C)NC(=O)CCC1CC(OC(=O)NCc2ccc3c(c2)OCO3)CC2(CCCC(COC(=O)NCCCN3CCCC3=O)O2)O1` (stereo partly drawn) are the same in composite z-score: 1.74 for the first, 1.74 for the second.

Compared with `COc1ccc(COC(=O)NN=C2C[C@@H](O)[C@@H](O)[C@@H]3[C@@H]4C(=O)N(C5CCCCC5)C(=O)[C@@H]4CC[C@H]23)cc1`, `O=C1C2=CC[C@H]3C(=O)N(c4cccc(Oc5ccccc5)c4)C(=O)[C@H]3[C@H]2[C@H](O)[C@@H]2O[C@H]12` is higher in composite z-score: -1.61 for the first, 0.264 for the second.

Going from `CCC1=NOC(CCC2CC(OC(=O)NCc3cccc4c3OCO4)CC3(CCCC(COC(=O)NCCc4ccccc4OC)O3)O2)C1` (stereo not drawn) to `COC(=O)[C@H](C)NC(=O)CCC1CC(OC(=O)NCc2ccc3c(c2)OCO3)CC2(CCCC(COC(=O)NCc3cccc(C(F)(F)F)c3)O2)O1` (stereo partly drawn), the composite z-score rises from 0.157 to 1.28.

Going from `COC(=O)CC=C[C@@H](C)[C@@H](C=NO[C@@H]1O[C@H](COC(C)=O)[C@@H](OC(C)=O)[C@H](OC(C)=O)[C@H]1OC(C)=O)NS(=O)(=O)c1ccc(C)cc1` to `CO[C@H]1COC(=O)CC=C[C@H](C)[C@@H](OC)COC(=O)[C@@H](C)NC(=O)CC=C[C@@H]1C`, the composite z-score rises from 0.629 to 2.14.
